High-throughput results from PubChem BioAssay.
MazEF act: activators of E. coli MazEF toxin-antitoxin RNase. activation, % at 20 µM. P0AE70. AID 504720. 0.32% of 350,000 active. FAM/BHQ RNA-DNA oligo cleavage fluorescence, 5 h; in the data active = activation above about 50%
Target sequence (P0AE70 whole entry, looked up): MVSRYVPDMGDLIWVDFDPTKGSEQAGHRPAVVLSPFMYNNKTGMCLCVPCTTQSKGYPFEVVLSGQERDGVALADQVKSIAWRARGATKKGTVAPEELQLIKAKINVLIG
BoNT A protease: inhibitors of Botulinum neurotoxin A light chain protease; multiplex microsphere protease substrate cleavage, flow cytometry; inhibition, % at 10 µM; 0.17% of 360,000 active; AID 588499; also: plate controls were buffer without enzyme for full effect and enzyme alone for no effect
Bead autofluor: compound fluorescence in toxin protease inhibitor counterscreen; compound autofluorescence counterscreen, microsphere flow cytometry; hits give high values; fluorescence intensity (no concentration beside the values); 3.1% of 360,000 active; in the data active = fluorescence intensity above about 16000; inconclusive = no clear call, values can overlap the other calls
BoNT F protease: blocks Botulinum neurotoxin F light chain protease; Multiplex microsphere protease cleavage assay, flow cytometry; inhibition, % at 10 µM; 0.22% of 360,000 active; in the data active = inhibition above about 35%, passing the limit was not always enough; inconclusive = no clear call, values can overlap the other calls; also: plate controls were buffer without enzyme for full effect and enzyme alone for no effect
Anthrax LF inh2: anthrax lethal factor protease inhibition; multiplex microsphere protease cleavage assay, LF; 0.12% of 360,000 active; inhibition, % at 10 µM; AID 588501; also: plate controls were buffer without enzyme for full effect and enzyme alone for no effect
The depositor's hits bear a star; u = inconclusive; x = no result shown. This is a sample that favours compounds with a hit; in the whole collection about 3.7% have one here. Rule as the data show it, unless noted: active = inhibition above about 30%; inconclusive = no clear call, values can overlap the other calls; inactive = below that.

SMILES	MazEF act	BoNT A protease	Bead autofluor	BoNT F protease	Anthrax LF inh2
Cc1ccc(S(=O)(=O)/N=C(/Nc2ccc([N+](=O)[O-])cc2[N+](=O)[O-])c2ccccc2)cc1	0	0	3879	-3	-3
CC1=C(C#N)C(c2ccccc2)C2=C(N1)c1ccccc1C2=O (configuration not stated)	14	0	2586	-7	-4
Cc1ccc(OCc2nc(-c3ccc(Cl)cc3)n[nH]2)cc1	-9	2	19787*	1	-12
CCOC(=O)C1C(=O)C=C(/C=C/c2ccccc2)CC1c1ccc(Cl)cc1 (configuration not stated)	-7	u	16539*	-4	-4
COC(=O)c1ccccc1NC(=O)c1noc2c1CCCC2	-3	2	19950*	1	-2
Cc1nc(SCC(=O)c2cc3ccccc3oc2=O)c(C#N)c(-c2cccs2)c1C(=O)Nc1ccccc1	61*	0	4344	-10	-2
CCOC(=O)C1=C(COC(=O)CCOc2ccccc2C)NC(=O)NC1C (configuration not stated)	-15	u	5124	u	u
O=c1c2cccnc2nc2n1CCCCC2	8	-1	3152	-4	1
O=C1/C(=C\c2cc(Cl)c(O)c(Cl)c2)SC(=S)N1Cc1ccccc1	-440	-12	17886*	-8	18
O=c1nc(-c2ccccc2Cl)c2cc(F)ccc2[nH]1	7	-1	4135	51*	16
COc1ccc(N=c2oc3cc(O)ccc3cc2C(=O)NCC2CCCO2)cc1 (configuration not stated)	4	u	21984*	2	1
CCN(CC)C(=O)CSc1nnc(-c2ccc(S(=O)(=O)N3CCCC3)cc2)o1	-4	u	22144*	-1	-1
Cc1nn(CC(=O)N(C)C)c(=O)c2ccccc12	0	1	22253*	1	1
COc1ccc(OC)c(S(=O)(=O)Nc2ccc(Oc3ccccc3)cc2)c1	2	2	21725*	-1	-11
CC1(C)NC(=O)N(CCCCOc2ccc(Cl)cc2)C1=O	-9	-3	23237*	-6	0
CCNC(=O)C1(C)CCN1CCC(=O)c1ccc(Br)cc1 (configuration not stated)	x	0	3165	-6	-1
CC1(C)C(C(N)=O)C(=O)NC(=O)C1C(N)=O (configuration not stated)	4	0	4178	-9	-6
CCN1C(=O)NC(=O)/C(=C\c2cn(CC(=O)N3CCCC3)c3ccccc23)C1=O	-199	0	5097	-1	1
CC(=O)Nc1ccc2c(c1)nc1n2CCSC1	-9	5	18041*	1	-1
CCCCNC(=O)COC(=O)c1cc(F)c(F)cc1Cl	-2	0	23808*	-1	-1
O=C(NCc1ccco1)c1sc(=S)n2c1[nH]c(=O)c1ccccc12	0	u	22207*	3	0
COc1cc(C(=O)c2cc3c(cc2C)OCO3)cc(OC)c1OC	x	0	4676	-3	-12
O=C/C(=C\Nc1ccccn1)c1nc2ccccc2o1	7	u	17474*	-6	-1
CCC(=O)Nc1ccc(C(=O)CSc2nnc(-c3ccc(O)cc3)n2CC2CCCO2)cc1OC (configuration not stated)	2	2	20195*	2	-3
COc1ccc(S(=O)(=O)NCCC(C)C)cc1C	7	1	23019*	0	-1
SMILES	MazEF act	BoNT A protease	Bead autofluor	BoNT F protease	Anthrax LF inh2
CN(C)S(=O)(=O)c1cccc(-n2sc3ccccc3c2=O)c1	-14	33*	5640	-1	-6
CSc1ncccc1C(=O)N1CCC(C)(C(=O)O)C1 (configuration not stated)	x	0	3524	-2	-6
CC(C)C[C@H]1CN([C@@H](Cc2ccccc2)CN2CCC[C@H]2CN2C(=O)C(=O)NC[C@@H]2Cc2ccccc2)C(=O)C(=O)N1CCc1ccccc1	x	1	5946	-10	-1
COc1ccc(S(=O)(=O)N2CC(C)N(C(=O)N(C)C)C2C)cc1 (configuration not stated)	7	-1	3854	-27	14
O=C(COc1ccccc1F)NC1CCN(Cc2ccccc2)CC1	-1	-2	20185*	-4	-3
O=C(CSc1nc2ccccc2c(=O)n1CC1CCCO1)N1CCN(c2ccccc2)CC1 (configuration not stated)	-6	2	21377*	2	-1
CCCCC1CC2=C(C(=O)OC(C)(C)O2)C(c2ccc3ccccc3c2)O1 (configuration not stated)	x	0	5480	3	-1
CCCCn1c(N)c(N(CC(C)C)C(=O)c2ccc([N+](=O)[O-])o2)c(=O)[nH]c1=O	-20	0	3769	0	-2
FC(F)(F)c1cccc(NC(=S)NCCc2ccccn2)c1	7	1	21974*	-1	-6
Cc1nn(C)cc1/C=N/n1nnnc1N	0	6	17300*	6	-11
CC[C@]12c3[nH]c4ccc(Cl)cc4c3CCN1C(=O)[C@@H](CC(=O)NCCC1=CCCCC1)C[C@@H]2C(=O)N1CCN(C(=O)c2ccco2)CC1	6	0	3341	-4	-3
CCN1C(=O)/C(=C\N2CCN(c3ccc(F)cc3)CC2)SC1=S	-9	u	16210*	-2	-1
O=C(Nc1ccccn1)N1CCOCC1	5	-3	20658*	-5	0
O=c1c2c3c(sc2n2cnnc2n1CCc1ccccc1)CCCC3	4	-2	16649*	-2	-4
c1ccc(-c2nnc(SCc3nc4ccccc4[nH]3)n2Cc2ccco2)cc1	0	u	22637*	4	-1
Cc1cc(C(=O)N/N=C/c2ccc(-c3ccc([N+](=O)[O-])cc3C)o2)n[nH]1	75*	2	6994	6	3
O=C(CSc1nnc(SCc2cccc3ccccc23)s1)N/N=C/c1c[nH]c2ccccc12	-15	1	2066	0	-1
Cc1ccc(C)n1-c1ccc(-c2ccn[nH]2)cc1	91*	0	6867	-9	-8
CCc1c(C(=O)Nc2nnc(C3CC3)s2)csc1C	7	u	21291*	0	1
CCNc1nc(N)nc(Oc2ccc(OCc3ccccc3)nn2)n1	-2	-1	8311	-6	-3
CCCCS(=O)(=O)N1CCCC(C(=O)Oc2ccc(Cl)cc2)C1 (configuration not stated)	-3	0	3154	u	18
NC(=O)c1ccccc1NC(=O)C(c1ccccc1)c1ccccc1	3	0	6498	-10	-5
Cc1ccc(C)c(S(=O)(=O)NCc2ccc(C(=O)N3CCCCC3C)cc2)c1 (configuration not stated)	1	2	18934*	4	-12
CN1C(=O)C2C=CC1C1C(=O)N(c3ccccc3)C(=O)C21 (configuration not stated)	0	2	21330*	4	-7
COc1cc(C=CC(=O)OCC=Cc2ccc3c(c2)OCO3)cc(OC)c1OC	0	0	2900	-10	2
O=C(Nc1ccc(N2CCOCC2)cc1)Nc1ccc(Cl)c(Cl)c1	-3	-4	17169*	-8	-8
COc1ccc(CCNC(=O)c2cc(-c3cc(Cl)cc(Cl)c3)oc2C)cc1	-11	2	21204*	4	-7
Cc1cc(C(F)(F)F)n(-c2nc(C(=O)NNS(=O)(=O)c3ccccc3)cs2)n1	-5	x	x	x	x
